In PubChem BioAssay (NCI):
Compounds without any hit were thinned out: in the full panel of roughly 79,000, 15% have a hit. Activity calls are given as the source filed them. Cut-off read from the data, not from the text of the source: active = growth inhibition above about 70%; inactive = the rest.

Experiments:
[1] = NCI Yeast Anticancer Drug Screen. Data for the mec2-1 strain (AID 157); conditions: S. cerevisiae mec2-1 strain, stronger effect = higher value
Procedure, shortened: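 Strain: mec2-1 (DNA repair/cell cycle alteration). Compound exposure, then growth measured; inhibition expressed relative to vehicle.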

[2] = NCI Yeast Anticancer Drug Screen. Data for the rad14 strain (AID 159);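 note: 0% = growth of vehicle-treated control cultures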; conditions: S. cerevisiae rad14 strain growth inhibition, stronger effect = higher value
Procedure, shortened: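 DNA repair-defective yeast, compound-exposed; % growth inhibition derived by comparison with vehicle-treated controls.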

[3] = NCI Yeast Anticancer Drug Screen. Data for the CLN2oe strain (AID 163);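 note: 0% = growth of vehicle-only control cultures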; conditions: S. cerevisiae CLN2oe strain, stronger effect = higher value
Procedure, shortened: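 Growth of a genetically modified yeast strain is measured after compound exposure and compared with cultures given vehicle alone.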

[4] = NCI Yeast Anticancer Drug Screen. Data for the cln2 rad14 strain (AID 165);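 note: 0% = growth equal to vehicle treated cultures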; conditions: S. cerevisiae cln2 rad14 strain, stronger effect = higher value
Procedure, shortened: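 Compounds are applied to the cln2 rad14 yeast strain, and growth is then compared with that of vehicle-treated cultures to give inhibition.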

[5] = NCI Yeast Anticancer Drug Screen. Data for the bub3 strain (AID 167); conditions: S. cerevisiae bub3 mutant strain, stronger effect = higher value
Procedure, shortened: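 In this screen, a yeast mutant lacking normal mitotic checkpoint function is challenged with compound. Relative growth versus vehicle gives the inhibition value.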

[6] = NCI Yeast Anticancer Drug Screen. Data for the wt2 strain (AID 169);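 note: 0% = growth of vehicle-treated yeast cultures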; conditions: S. cerevisiae wt2 strain growth inhibition, stronger effect = higher value
Procedure, shortened: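 This strain belongs to a panel of yeast strains with defined genetic alterations in DNA damage repair or cell cycle control. Compounds are applied, and growth inhibition is measured against vehicle-treated cultures.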

[7] = NCI Yeast Anticancer Drug Screen. Data for the mlh1 strain (AID 171);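 note: 0% = growth of vehicle-treated control cultures of the same strain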; conditions: S. cerevisiae mlh1 strain growth inhibition, stronger effect = higher value
Procedure, shortened: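 Growth of the mutant yeast strain after compound exposure, expressed as inhibition relative to vehicle-only controls.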

[8] = NCI Yeast Anticancer Drug Screen. Data for the mlh1 rad18 strain (AID 175); conditions: S. cerevisiae mlh1 rad18 strain growth inhibition, stronger effect = higher value
Procedure, shortened: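 Read-out is yeast growth inhibition, calculated against vehicle-only controls. The compound was applied to a strain engineered with DNA damage repair alterations.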

[9] = NCI Yeast Anticancer Drug Screen. Data for the rad18 strain (AID 177); conditions: S. cerevisiae rad18 mutant growth inhibition, stronger effect = higher value
Procedure, shortened: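 Growth of the mutant yeast strain after compound exposure, normalised to vehicle-only cultures.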

[10] = NCI Yeast Anticancer Drug Screen. Data for the wt1 strain (AID 149);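 note: 0% = growth of vehicle-treated wt1 cultures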; conditions: S. cerevisiae wt1 strain (SPY 50644) growth inhibition, stronger effect = higher value
Procedure, shortened: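 wt1 strain grown with compound or vehicle; inhibition taken from the growth difference.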

[11] = NCI Yeast Anticancer Drug Screen. Data for the rad50EPP+ strain (AID 151);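 note: 0% = growth of vehicle-treated control cultures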; conditions: S. cerevisiae rad50 mutant strain, stronger effect = higher value
Procedure, shortened: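 Compounds were applied to the rad50EPP+ yeast strain, which bears a defined DNA repair alteration, and growth inhibition was determined relative to vehicle-treated cultures.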

[12] = NCI Yeast Anticancer Drug Screen. Data for the mgt1 strain (AID 153); conditions: S. cerevisiae mgt1 mutant growth inhibition, stronger effect = higher value
Procedure, shortened: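 Strain: mgt1 yeast, one of a set carrying defined DNA damage repair or cell cycle control alterations. Compound-treated growth compared with vehicle.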

[13] = NCI Yeast Anticancer Drug Screen. Data for the rad50 strain (AID 155);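 note: 0% = growth of vehicle-only cultures of the same strain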; conditions: S. cerevisiae rad50 strain growth inhibition, stronger effect = higher value
Procedure, shortened: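 DNA repair mutant yeast, compound exposure, growth read-out; inhibition is taken relative to vehicle.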

[14] = NCI Yeast Anticancer Drug Screen. Data for the sgs1 mgt1 strain (AID 161);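 note: 0% = growth of cultures given vehicle only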; conditions: S. cerevisiae sgs1 mgt1 strain, stronger effect = higher value
Procedure, shortened: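 Inhibition of yeast growth, normalised to vehicle-treated controls, is reported for a strain bearing genetic alterations in DNA damage repair.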

[15] = NCI Yeast Anticancer Drug Screen. Data for the sgs1 strain (AID 173);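 note: 0% = growth of vehicle-only control cultures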; conditions: S. cerevisiae sgs1 mutant, stronger effect = higher value
Procedure, shortened: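 Growth of a yeast strain bearing a defined genetic alteration is measured after compound treatment. Inhibition is expressed relative to vehicle-only controls.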

[16] = at 5.0 µM (retest, dose inferred, filed as 0.5)
[17] = at 50.0 µM (retest, dose inferred, filed as 5.0)

Measured: growth inhibition

O=C1c2ccc(O)cc2C(=O)c2c(O)ccc(O)c21
active: [1]; at 100.0 µM 89% | [2]; at 11.0 µM 93% | [2]; at 33.0 µM 95% | [2]; at 100.0 µM 91% | [3]; at 11.0 µM 92% | [3]; at 33.0 µM 94% | [3]; at 100.0 µM 91% | [4]; [17] 88% | [5]; at 33.0 µM 91% | [5]; [17] 92% | [5]; at 100.0 µM 88% | [6]; at 11.0 µM 92% | [6]; at 33.0 µM 96% | [6]; at 100.0 µM 90% | [7]; at 11.0 µM 88% | [7]; at 33.0 µM 94% | [7]; at 100.0 µM 91% | [8]; [17] 97% | [9]; at 11.0 µM 88% | [9]; at 33.0 µM 94% | [9]; at 100.0 µM 89%
inactive: [2]; at 1.2 µM 10% | [2]; at 3.7 µM 27% | [3]; at 1.2 µM 7% | [3]; at 3.7 µM 21% | [4]; [16] 32% | [4]; at 50.0 µM 51% | [5]; at 1.2 µM -2% | [5]; at 3.7 µM 0% | [5]; [16] 18% | [5]; at 11.0 µM 62% | [5]; at 50.0 µM 29% | [6]; at 1.2 µM 1% | [6]; at 3.7 µM 19% | [7]; at 1.2 µM 4% | [7]; at 3.7 µM 20% | [8]; [16] 48% | [8]; at 50.0 µM 68.7% | [9]; at 1.2 µM 6% | [9]; at 3.7 µM 17%

CN(Cc1cccc2ccccc12)Cc1cccc2ccccc12
active: [13]; [17] 76% | [5]; [17] 87% | [5]; at 50.0 µM 73.7%
inactive: [10]; at 1.2 µM 1% | [10]; at 3.7 µM 1% | [10]; at 11.0 µM -1% | [10]; at 33.0 µM -2% | [10]; at 100.0 µM -1% | [11]; at 1.2 µM -1% | [11]; at 3.7 µM 5% | [11]; at 11.0 µM 24% | [11]; at 33.0 µM 34% | [11]; at 100.0 µM 36% | [12]; at 1.2 µM -2% | [12]; at 3.7 µM -3% | [12]; at 11.0 µM -7% | [12]; at 33.0 µM -2% | [12]; at 100.0 µM 3% | [13]; at 1.2 µM 0% | [13]; at 3.7 µM -3% | [13]; [16] 1% | [13]; at 11.0 µM 7% | [13]; at 33.0 µM 6% | [13]; at 50.0 µM 60.5% | [13]; at 100.0 µM 9% | [1]; at 1.2 µM -2% | [1]; at 3.7 µM -2% | [1]; [16] 15% | [1]; at 11.0 µM -3% | [1]; at 33.0 µM 1% | [1]; [17] 26% | [1]; at 50.0 µM 16.7% | [1]; at 100.0 µM 11% | [2]; at 1.2 µM 0% | [2]; at 3.7 µM 2% | [2]; at 11.0 µM 0% | [2]; at 33.0 µM 13% | [2]; at 100.0 µM 30% | [14]; [16] 2% | [14]; [17] 51% | [14]; at 50.0 µM 59.7% | [3]; at 1.2 µM -3% | [3]; at 3.7 µM -6% | [3]; at 11.0 µM -18% | [3]; at 33.0 µM -15% | [3]; at 100.0 µM -17% | [5]; at 1.2 µM -2% | [5]; at 3.7 µM 1% | [5]; [16] -12% | [5]; at 11.0 µM -25% | [5]; at 33.0 µM 6% | [5]; at 100.0 µM 2% | [6]; at 1.2 µM -2% | [6]; at 3.7 µM 0% | [6]; at 11.0 µM -4% | [6]; at 33.0 µM 3% | [6]; at 100.0 µM 9% | [7]; at 1.2 µM 4% | [7]; at 3.7 µM 2% | [7]; at 11.0 µM -2% | [7]; at 33.0 µM -10% | [7]; at 100.0 µM 13% | [15]; at 1.2 µM 2% | [15]; at 3.7 µM 2% | [15]; at 11.0 µM 2% | [15]; at 33.0 µM 19% | [15]; at 100.0 µM 24% | [8]; [16] -10% | [8]; [17] 41% | [8]; at 50.0 µM 57.8%

NNc1nnc(-c2ccccc2)nc1Cc1ccccc1
inactive: [10]; at 1.2 µM -25% | [10]; at 3.7 µM -15% | [10]; at 11.0 µM -7% | [11]; at 1.2 µM -12% | [11]; at 3.7 µM -3% | [11]; at 11.0 µM 12% | [11]; at 33.0 µM 48% | [12]; at 1.2 µM 16% | [12]; at 3.7 µM 21% | [12]; at 11.0 µM 21% | [13]; at 1.2 µM 4% | [13]; at 3.7 µM -1% | [13]; [16] -35% | [13]; at 11.0 µM 10% | [13]; [17] -4% | [13]; at 50.0 µM 67.1% | [1]; at 1.2 µM -11% | [1]; at 3.7 µM -9% | [1]; [16] 2% | [1]; at 11.0 µM -8% | [2]; at 1.2 µM -8% | [2]; at 3.7 µM -16% | [2]; at 11.0 µM -12% | [3]; at 1.2 µM 25% | [3]; at 3.7 µM 18% | [3]; at 11.0 µM 11% | [4]; [16] 12% | [5]; at 1.2 µM 16% | [5]; at 3.7 µM 5% | [5]; [16] -9% | [5]; at 11.0 µM -17% | [7]; at 1.2 µM 6% | [7]; at 3.7 µM 4% | [7]; at 11.0 µM 27% | [15]; at 1.2 µM -15% | [15]; at 3.7 µM -15% | [15]; at 11.0 µM -6% | [8]; [16] -30% | [9]; at 1.2 µM -17% | [9]; at 3.7 µM -30% | [9]; at 11.0 µM -5%
active: [10]; at 33.0 µM 96% | [10]; at 100.0 µM 88% | [11]; at 100.0 µM 90% | [12]; at 33.0 µM 97% | [12]; at 100.0 µM 88% | [13]; at 33.0 µM 96% | [13]; at 100.0 µM 93% | [1]; at 33.0 µM 95% | [1]; [17] 90% | [1]; at 50.0 µM 91.3% | [1]; at 100.0 µM 87% | [2]; at 33.0 µM 96% | [2]; at 100.0 µM 91% | [3]; at 33.0 µM 97% | [3]; at 100.0 µM 93% | [4]; [17] 80% | [4]; at 50.0 µM 86% | [5]; at 33.0 µM 97% | [5]; [17] 96% | [5]; at 50.0 µM 89% | [5]; at 100.0 µM 90% | [7]; at 33.0 µM 97% | [7]; at 100.0 µM 83% | [15]; at 33.0 µM 91% | [15]; at 100.0 µM 94% | [8]; [17] 97% | [8]; at 50.0 µM 83.6% | [9]; at 33.0 µM 96% | [9]; at 100.0 µM 91%
